Compound activity: PubChem BioAssay, National Center for Advancing Translational Sciences (NCATS)
ALOX12 inh: Primary qHTS assay for inhibitors of human arachidonate 12S-lipoxygenase (ALOX12): Round 2; Polyunsaturated fatty acid lipoxygenase ALOX12 (Homo sapiens), P18054; purified 12hLO, xylenol orange hydroperoxide absorbance; Potency, µM (series often up to 108 µM), for inactives: at the highest dose activity change, negative = inhibition, most hits filed as inhibitors; hit rate 1.1% among 580,000; AID 1671190, 2021; also: potency is read from the fitted curve at half-maximal effect
Target sequence (P18054 whole entry, looked up): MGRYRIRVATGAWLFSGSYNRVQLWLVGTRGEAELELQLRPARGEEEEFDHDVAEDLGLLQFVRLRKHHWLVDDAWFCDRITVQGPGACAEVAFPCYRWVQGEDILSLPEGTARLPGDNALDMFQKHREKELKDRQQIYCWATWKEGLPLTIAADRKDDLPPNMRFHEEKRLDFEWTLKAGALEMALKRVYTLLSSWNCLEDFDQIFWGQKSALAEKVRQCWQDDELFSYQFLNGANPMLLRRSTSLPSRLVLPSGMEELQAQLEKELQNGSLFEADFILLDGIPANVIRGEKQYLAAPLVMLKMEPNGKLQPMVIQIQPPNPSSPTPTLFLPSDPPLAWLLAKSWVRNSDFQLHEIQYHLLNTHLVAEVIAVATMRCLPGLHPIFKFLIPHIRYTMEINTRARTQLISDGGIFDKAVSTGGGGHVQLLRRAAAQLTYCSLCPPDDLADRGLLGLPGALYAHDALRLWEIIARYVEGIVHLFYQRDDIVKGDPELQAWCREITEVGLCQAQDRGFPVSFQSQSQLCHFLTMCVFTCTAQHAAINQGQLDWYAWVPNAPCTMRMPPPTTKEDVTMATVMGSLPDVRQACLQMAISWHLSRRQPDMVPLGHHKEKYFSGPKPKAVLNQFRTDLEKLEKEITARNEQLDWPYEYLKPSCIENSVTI
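Purified human 12hLO (150 nM final) in 25 mM Hepes, 0.01% Triton X-100, pH 7.0 was preincubated 15 min at room temperature with compound. Then 40 uM arachidonic acid was added, 30 min. Hydroperoxide was read by Fe-XO absorbance ratio 573/405 nm.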
IL1B secr inh: qHTS for Inhibitors of Inflammasome Signaling: IL-1-beta AlphaLISA Primary Screen. THP-1 LPS/ATP IL-1B secretion, AlphaLISA, 16 h; active compounds read low. activity change, % at 57.5 µM. AID 743279, 2014. hit rate 4.7% among 360,000; in the data active = activity change below about -50%; inconclusive = mostly about -30% to -49%
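THP-1 cells pretreated 1 hr with compounds (up to 57.5 uM final), then stimulated with LPS (250 ng/mL final) plus ATP (1.25 mM final); secreted IL-1B measured by AlphaLISA after 16 hr, decreased signal indicating inhibition.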
DT40 TDP1 CPT: qHTS for Inhibitors of human tyrosyl-DNA phosphodiesterase 1 (TDP1): qHTS in cells in presence of CPT; hit rate 12% among 420,000; chicken DT40 Tdp1-/-;hTDP1 cells + 20 nM CPT, ATP luminescence, 48 h; AID 686979, 2013; Potency, µM (top dose mostly 46.2 µM), without a hit: top-dose activity change, negative = growth inhibition, most hits filed as inhibitors; also: potency is read from the fitted curve at half-maximal effect; nearly all actives have a fitted effect of over 55% in size
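Chicken DT40 Tdp1-/- cells stably complemented with human TDP1 were seeded at 400 cells/well in medium containing 20 nM camptothecin, exposed to pin-transferred compounds, and grown at 37 °C for at least 48 hr. Viability was read as ATP luminescence.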
HT1080-NT tox: qHTS for induction of synthetic lethality in tumor cells producing 2HG: qHTS for the HT-1080-NT fibrosarcoma cell line; Potency, µM (highest dose often 46.1 µM), for the others: at the highest dose activity, negative = less viability, usual class: cytotoxic; AID 686970, 2013; HT-1080-NT fibrosarcoma viability, CellTiter-Glo ATP luminescence, 48 h; hit rate 1.6% among 360,000;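 also: NT is the 2HG producing partner of a matched IDH1 knockdown line; potency is read from the fitted curve at half-maximal effect; 0% = DMSO-treated cells and -100% = media-only wells without cells; nearly all actives have a fitted effect of over 55% in size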
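Luminescent CellTiter-Glo readout after 48 hours of compound exposure at 37 degrees C defined viability of HT-1080-NT cells. Activity was normalized to DMSO wells and cell-free media wells; concentration-response curves were fitted and assigned curve classes.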
TDP1 cell noCPT: qHTS for Inhibitors of human tyrosyl-DNA phosphodiesterase 1 (TDP1): qHTS in cells in absence of CPT. DT40 Tdp1-/- hTDP1 cells, no CPT, ATP luminescence, 48 h. Potency, µM (series often up to 46.2 µM), inactives show at the highest dose activity change, negative = growth inhibition, actives largely listed as inhibitors. hit rate 15% among 420,000. AID 686978, 2013; also: potency is read from the fitted curve at half-maximal effect; nearly all actives have a fitted effect of over 55% in size
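Readout: luminescence from CellTiter-Glo after 30 min in the dark at RT. Cells: DT40 Tdp1-/- with stable hTDP1, 400/well. Exposure: compounds alone, ≥48 hr, 37 °C.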
HT1080 IDH1KD tx: qHTS for induction of synthetic lethality in tumor cells producing 2HG: qHTS for the HT-1080-IDH1KD cell line; hit rate 2% among 360,000; HT-1080 IDH1 knockdown viability, ATP luminescence, 48 h; Potency, µM (top dose mostly 46.1 µM), inactives show top-dose activity, negative = toxicity, hits mostly cytotoxic;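 also: potency is read from the fitted curve at half-maximal effect; 0% = DMSO wells and -100% = cell-free medium wells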
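Using the IDH1-knockdown HT-1080 line run in the same batch and compound series as the NT line, viability after 48 h at 37 °C was determined by CellTiter-Glo luminescence and expressed as % activity.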
* hit, by the source's call; ? = inconclusive; / = no result shown; [ ] = dose if it differs, or a comment. This is one part of a sample in which hits are shown more often than they occur. Unless noted, calls follow the shape of the dose curve; as a rule, active = well fitted curve in the direction sought with a large enough effect; inconclusive = small, poorly fitted or top-dose-only effect, or another doubt; inactive = no such curve, though single readings can be large; an effect the other way counts as inactive or inconclusive. Unless noted, % is scaled to controls: 0 for no effect and ±100 for the full control effect.

SMILES | ALOX12 inh | IL1B secr inh | DT40 TDP1 CPT | HT1080-NT tox | TDP1 cell noCPT | HT1080 IDH1KD tx
CCc1ccc(OCC(=O)N(Cc2ccco2)Cc2ccco2)cc1 | -11% | / | ? | / | 21µM* | /
O=C(CC(c1ccc(F)cc1)c1cn(Cc2ccccc2)c2ccc([N+](=O)[O-])cc12)N1CCOCC1 (centres undefined) | 13% | / | / | / | / | /
COc1ccc(CNC(=O)c2ccc(N3CCC4(CC3)CC(c3ccc(Cl)cc3)=NO4)c(NC(=O)c3ccccc3)c2)cc1 | -20% | -2 | -12% | 11% | -15% | 9%
COc1ccc(CCNc2cc(C)nc3c(-c4ccccc4)c(C)nn23)cc1OC | 7% | 5 | ? | -1% | 16µM* | -1%
CCCN(CCC)CC(O)Cn1cc(/C=C/C(=O)c2ccc(OCC)cc2)c2ccccc21 (centres undefined) | ? | / | 5.8µM* | / | 5.2µM* | /
COc1ccccc1CNC(=O)C1CCCN(S(=O)(=O)c2ccc3c(c2)C(C)(C)C(=O)N3C)C1 (centres undefined) | -4% | 4 | ? | 0% | 15µM* | -9%
COc1ccc2c(Sc3ccc(Cl)cc3)c(C(=O)NCCCN3CCCCC3)[nH]c2c1 | ? | / | 23µM* | / | 23µM* | /
O=C(Nc1nc2ccc(S(=O)(=O)N3CCCC3)cc2s1)C1CCCCC1 | -12% | -5 | 2.6µM* | 21µM* | 4.6µM* | 15µM*
CCOC(=O)c1cc(-c2ccccc2)n(CC(=O)Nc2ccc(CC)cc2)c1C | -15% | / | 8.2µM* | / | 16µM* | /
Cc1ccc(N2N=C(c3ccc(F)cc3)CC2c2ccco2)cc1 (centres undefined) | 25µM* | 9 | 18µM* | 9% | ? | -3%
Cc1cccc(N2C(=O)CC(Sc3ncn[nH]3)C2=O)c1 (centres undefined) | 0% | 18 | 1.8µM* | 13% | 1.8µM* | 18%
COc1ccc(S(=O)(=O)N2CCC(c3nc4ccccc4[nH]3)CC2)cc1 | -11% | -16 | ? | -14% | 10µM* | -20%
COc1ccc(/C=N\NC(=O)c2cc3c(ccc4ccccc43)o2)cc1O | -104% | -5 | ? | ? | ? | 4.6µM*
CC(C)c1nc2sc3c(NCc4ccccc4)ncnc3c2c2c1COC(C)(C)C2 | 0% | ? | 9.2µM* | -2% | ? | 1%
O=S(=O)(Nc1ccc(Br)cc1)c1cccc2cccnc12 | 2% | -14 | -12% | -1% | ? | 16%
COc1cccc(/C=N/NC(=O)Cn2nc(C)c([N+](=O)[O-])c2C)c1O | -11% | 53 | 5.8µM* | ? | 5.8µM* | 18µM*
COCCNC(=O)c1ccc(CSCc2cccc(Cl)c2)o1 | 0% | -11 | ? | -1% | ? | 6%
O=C(NNC(=S)Nc1ccccc1)c1ccccc1[N+](=O)[O-] | 13% | -73* | 8% | 16% | -27% | 12%
CC(C)(C)c1ccc(C(=O)Nc2ccc(Cl)cc2)cc1 | 8% | -18 | -12% | 14% | -6% | 0%
CC(=O)N/N=C/c1ccc(C(C)C)cc1 | 21% | / | / | / | / | /
Cc1cc(C)c(N(C(=O)Cn2nnc3ccccc32)C(C(=O)NC(C)(C)C)c2ccsc2)c(C)c1 (centres undefined) | -9% | 12 | 16µM* | 6% | ? | -24%
CN(C)Cc1ccc(CNC(=O)CNC(=O)Nc2ccccc2)cc1 | 14% | / | / | / | / | /
CC1(C)C2CC=C(/C=N/NC(=O)c3ccccc3O)C1C2 (centres undefined) | 0% | 10 | -2% | -20% | -7% | -19%
COCCNC(=O)C1(C)CCN(Cc2ccc(C(C)C)cc2)C1 (centres undefined) | -1% | 1 | ? | 22% | 21µM* | 19%
